8 molecules from ChEMBL document CHEMBL3988442, “University of Dundee, Small-Polar-MMV Screening Library” (2021) can be followed below.

What all share (parameters): scale not given: direction of the effect not stated beside the values
Assay [1] addresses Protein translocase subunit SecA (Escherichia coli (strain K12)) (UniProt P10408). Briefly: Assay to Identify E. coli SecA ATPase Inhibitors. Type of assay: functional. As to conditions: 30 µM.
The target in assay [2] is T1, Ubiquitin-activating enzyme e1, putative (Leishmania donovani (strain BPK282A1)) (UniProt E9BSI1).
T1 sequence (whole entry): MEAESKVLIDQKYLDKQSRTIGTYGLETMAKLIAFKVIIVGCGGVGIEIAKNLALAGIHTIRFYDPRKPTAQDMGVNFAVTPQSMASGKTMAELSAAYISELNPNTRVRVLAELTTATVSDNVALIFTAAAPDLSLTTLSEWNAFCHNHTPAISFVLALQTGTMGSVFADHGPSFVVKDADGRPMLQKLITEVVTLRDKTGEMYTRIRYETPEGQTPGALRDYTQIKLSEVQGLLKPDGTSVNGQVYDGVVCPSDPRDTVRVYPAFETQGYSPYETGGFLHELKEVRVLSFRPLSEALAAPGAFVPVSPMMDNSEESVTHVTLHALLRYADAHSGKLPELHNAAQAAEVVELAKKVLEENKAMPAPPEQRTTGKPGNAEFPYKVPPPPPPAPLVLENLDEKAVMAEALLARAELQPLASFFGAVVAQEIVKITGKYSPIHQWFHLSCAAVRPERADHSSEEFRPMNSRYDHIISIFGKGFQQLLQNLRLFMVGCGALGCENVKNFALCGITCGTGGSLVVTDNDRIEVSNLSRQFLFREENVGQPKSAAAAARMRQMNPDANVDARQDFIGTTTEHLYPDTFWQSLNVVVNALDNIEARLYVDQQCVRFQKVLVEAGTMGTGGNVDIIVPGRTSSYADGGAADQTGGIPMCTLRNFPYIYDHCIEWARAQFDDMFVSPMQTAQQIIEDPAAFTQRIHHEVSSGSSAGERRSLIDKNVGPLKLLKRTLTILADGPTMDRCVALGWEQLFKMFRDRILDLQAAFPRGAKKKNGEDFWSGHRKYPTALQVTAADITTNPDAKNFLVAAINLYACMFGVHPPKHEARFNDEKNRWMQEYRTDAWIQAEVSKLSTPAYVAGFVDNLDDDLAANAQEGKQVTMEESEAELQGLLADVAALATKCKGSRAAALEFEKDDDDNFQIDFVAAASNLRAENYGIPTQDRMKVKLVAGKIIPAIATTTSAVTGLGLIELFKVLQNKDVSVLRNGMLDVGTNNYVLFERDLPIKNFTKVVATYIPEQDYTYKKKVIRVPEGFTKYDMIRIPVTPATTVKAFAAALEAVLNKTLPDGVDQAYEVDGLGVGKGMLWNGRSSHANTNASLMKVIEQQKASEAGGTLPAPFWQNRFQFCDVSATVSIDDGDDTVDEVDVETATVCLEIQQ
In words: Leishmania donovani Ubiquitin Activating Enzyme (LdE1). The class given is functional. As to conditions: 30 µM.

In assay [3] the target is AMP-activated protein kinase, AMPK (Homo sapiens) (UniProt P54646+O43741+P54619+Q9UGJ0+Q9Y478+Q13131+Q9UGI9). Briefly: AMP-dependent Kinase enzyme assay. An in vitro enzyme assay that detects ADP turnover that is directly proportional to AMPK activity. This uses naive AMPK that is activated during the assay with MK-8722. The class given is functional. The note with it: 30 µM.

Assay [4] concerns the target Sialic acid-binding Ig-like lectin 9 (Homo sapiens) (UniProt Q9Y336). Briefly: Hs-Siglec9 ALPHAscreen SOP 20170721. The note with it: 10 µM. For orientation: Bead proximity is the source of the signal in Alpha formats.
The next assay concerns Trypanosoma cruzi. Briefly: Trypanosoma cruzi phosphomannomutase and mannose-1-phosphate guanylyltransferase assay. The class given is functional. The note with it: 10 µM.
For assay [5], the target named is T2, Arginase-2, mitochondrial (Homo sapiens) (UniProt P78540).
T2 sequence (whole entry): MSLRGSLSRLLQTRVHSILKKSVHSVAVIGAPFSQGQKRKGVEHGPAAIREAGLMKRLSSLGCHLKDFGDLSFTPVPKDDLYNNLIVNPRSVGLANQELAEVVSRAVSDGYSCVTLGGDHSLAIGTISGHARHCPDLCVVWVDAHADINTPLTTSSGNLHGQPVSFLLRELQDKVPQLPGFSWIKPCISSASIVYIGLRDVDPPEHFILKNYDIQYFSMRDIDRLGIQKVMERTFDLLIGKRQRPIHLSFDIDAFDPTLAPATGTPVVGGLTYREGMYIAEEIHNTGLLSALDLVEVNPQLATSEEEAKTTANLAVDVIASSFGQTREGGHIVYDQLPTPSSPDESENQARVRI
In words: in vitro enzyme assay to detect the production of urea directly proportional to the activity of Arginase II. Also: in the data most compounds retested in dose-response had high values. Type of assay: functional. The note with it: 33.3 µM.

The target in assay [6] is T3, Proteasome subunit beta (Trypanosoma cruzi) (UniProt O96673).
T3 sequence (whole entry): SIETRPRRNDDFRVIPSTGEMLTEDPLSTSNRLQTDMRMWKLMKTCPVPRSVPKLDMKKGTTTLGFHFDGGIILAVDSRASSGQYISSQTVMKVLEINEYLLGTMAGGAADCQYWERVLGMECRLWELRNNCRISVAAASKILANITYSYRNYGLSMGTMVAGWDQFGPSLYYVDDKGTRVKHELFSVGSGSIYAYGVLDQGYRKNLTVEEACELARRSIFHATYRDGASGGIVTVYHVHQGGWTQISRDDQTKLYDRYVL
In words: Trypanosoma cruzi proteasome chymotrypsin-like activity (TcProtChymo) assay. Also: in the data most compounds retested in dose-response had high values. The class given is functional. As to conditions: 9.37 µM.

For a further assay, the species on record is Homo sapiens. Briefly: To identify inhibition of the IFN signalling (Jak-Stat) pathway via expression of an eGFP reporter gene under the control of an IFN-stimulated response element (ISRE) containing MxA promoter. Type of assay: functional. The note with it: 30 µM.
The target in assay [7] is T4, Tyrosyl-tRNA synthetase, putative (Trypanosoma cruzi (strain CL Brener)) (UniProt Q4DSP6).
T4 sequence (whole entry): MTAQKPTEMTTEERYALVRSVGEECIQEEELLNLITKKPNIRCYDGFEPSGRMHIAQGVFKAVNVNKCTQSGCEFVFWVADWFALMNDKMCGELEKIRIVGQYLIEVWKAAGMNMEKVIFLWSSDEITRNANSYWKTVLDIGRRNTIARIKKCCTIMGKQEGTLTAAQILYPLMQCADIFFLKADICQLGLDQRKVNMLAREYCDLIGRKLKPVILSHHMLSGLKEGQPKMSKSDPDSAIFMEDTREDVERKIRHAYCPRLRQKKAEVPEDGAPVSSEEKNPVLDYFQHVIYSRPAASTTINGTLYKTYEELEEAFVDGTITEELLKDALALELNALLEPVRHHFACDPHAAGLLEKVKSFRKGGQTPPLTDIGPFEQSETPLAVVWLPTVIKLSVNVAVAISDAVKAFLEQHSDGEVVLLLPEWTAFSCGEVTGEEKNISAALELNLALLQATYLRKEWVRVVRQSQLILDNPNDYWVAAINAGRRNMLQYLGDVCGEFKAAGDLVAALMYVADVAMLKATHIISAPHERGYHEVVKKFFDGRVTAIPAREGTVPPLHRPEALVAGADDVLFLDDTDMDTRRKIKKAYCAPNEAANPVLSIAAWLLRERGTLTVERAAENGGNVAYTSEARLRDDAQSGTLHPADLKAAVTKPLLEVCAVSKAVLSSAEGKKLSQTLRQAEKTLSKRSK
In words: Trypanosoma cruzi tyrosyl tRNA synthetase (TcYRS) _High Tyrosine SOP. Also: in the data most compounds retested in dose-response had high values. Type of assay: functional. The note with it: 30 µM.

In assay [8] the target is T4, Tyrosyl-tRNA synthetase, putative (Trypanosoma cruzi (strain CL Brener)). Briefly: Trypanosoma cruzi tyrosyl tRNA synthetase (TcYRS) SOP. Type of assay: functional. As to conditions: 30 µM.
In assay [9] the target is Chromo domain-containing protein 1 (Saccharomyces cerevisiae (strain ATCC 204508 / S288c) (Baker's yeast)) (UniProt P32657). Briefly: ScCHD-1 Enzyme Inhibition Assay. Also: in the data most compounds retested in dose-response had high values. The class given is functional. As to conditions: 30 µM.
Chromo domain-containing protein 1 (Saccharomyces cerevisiae (strain ATCC 204508 / S288c) (Baker's yeast)), sequence (P32657 whole entry, the tested form may be a part): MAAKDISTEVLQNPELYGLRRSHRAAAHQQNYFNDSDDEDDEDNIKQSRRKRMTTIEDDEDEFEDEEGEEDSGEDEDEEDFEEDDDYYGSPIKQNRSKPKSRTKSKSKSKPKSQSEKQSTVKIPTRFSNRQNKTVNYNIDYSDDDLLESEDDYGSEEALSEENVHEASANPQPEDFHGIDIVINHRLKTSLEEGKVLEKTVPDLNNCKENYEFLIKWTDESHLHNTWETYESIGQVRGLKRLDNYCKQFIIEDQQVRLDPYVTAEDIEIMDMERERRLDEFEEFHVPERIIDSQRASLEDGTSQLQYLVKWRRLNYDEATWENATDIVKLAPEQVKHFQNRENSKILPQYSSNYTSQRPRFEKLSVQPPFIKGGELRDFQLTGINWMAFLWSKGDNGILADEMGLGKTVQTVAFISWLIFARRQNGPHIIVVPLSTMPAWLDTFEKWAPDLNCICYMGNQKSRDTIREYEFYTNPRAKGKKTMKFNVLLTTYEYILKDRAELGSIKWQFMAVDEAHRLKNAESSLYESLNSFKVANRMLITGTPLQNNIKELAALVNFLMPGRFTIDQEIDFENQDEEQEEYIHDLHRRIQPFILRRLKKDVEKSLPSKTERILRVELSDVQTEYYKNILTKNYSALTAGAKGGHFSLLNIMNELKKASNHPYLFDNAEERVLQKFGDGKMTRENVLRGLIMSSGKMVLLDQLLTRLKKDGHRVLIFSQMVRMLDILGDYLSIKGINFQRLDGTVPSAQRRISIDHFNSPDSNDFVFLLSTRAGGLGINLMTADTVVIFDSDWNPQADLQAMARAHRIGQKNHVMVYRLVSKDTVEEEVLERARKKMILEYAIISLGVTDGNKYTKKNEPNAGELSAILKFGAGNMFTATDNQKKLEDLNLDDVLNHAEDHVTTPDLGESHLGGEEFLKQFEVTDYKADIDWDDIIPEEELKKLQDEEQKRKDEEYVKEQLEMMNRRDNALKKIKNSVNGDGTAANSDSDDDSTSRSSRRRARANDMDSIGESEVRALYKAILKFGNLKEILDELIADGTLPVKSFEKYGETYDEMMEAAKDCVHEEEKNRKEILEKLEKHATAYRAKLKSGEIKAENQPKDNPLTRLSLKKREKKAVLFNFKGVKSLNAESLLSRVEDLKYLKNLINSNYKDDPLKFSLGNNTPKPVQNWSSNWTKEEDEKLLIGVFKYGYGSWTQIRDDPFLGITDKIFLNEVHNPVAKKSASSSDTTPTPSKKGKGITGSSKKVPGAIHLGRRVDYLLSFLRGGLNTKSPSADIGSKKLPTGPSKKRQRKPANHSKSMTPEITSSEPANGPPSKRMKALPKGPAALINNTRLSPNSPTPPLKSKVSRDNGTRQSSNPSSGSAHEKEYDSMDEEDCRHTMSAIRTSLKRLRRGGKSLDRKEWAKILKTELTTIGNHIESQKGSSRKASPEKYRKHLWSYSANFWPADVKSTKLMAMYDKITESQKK

For some of these results: Potency and affinity values are given separately.

Sialic acid-binding Ig-like lectin 9 (Homo sapiens), sequence (Q9Y336 whole entry): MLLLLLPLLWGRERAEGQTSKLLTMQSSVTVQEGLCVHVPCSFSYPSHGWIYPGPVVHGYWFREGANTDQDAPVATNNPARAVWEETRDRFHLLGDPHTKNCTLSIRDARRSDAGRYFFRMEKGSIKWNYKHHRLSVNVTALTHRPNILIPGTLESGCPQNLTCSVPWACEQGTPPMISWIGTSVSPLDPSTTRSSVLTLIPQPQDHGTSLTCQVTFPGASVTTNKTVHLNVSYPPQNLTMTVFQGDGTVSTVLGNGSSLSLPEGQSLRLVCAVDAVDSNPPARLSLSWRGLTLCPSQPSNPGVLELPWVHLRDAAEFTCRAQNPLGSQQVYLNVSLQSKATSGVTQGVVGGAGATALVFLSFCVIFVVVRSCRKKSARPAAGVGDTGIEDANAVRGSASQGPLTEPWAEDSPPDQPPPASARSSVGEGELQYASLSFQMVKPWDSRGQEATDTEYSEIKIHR
Protein translocase subunit SecA (Escherichia coli (strain K12)), sequence (P10408 whole entry): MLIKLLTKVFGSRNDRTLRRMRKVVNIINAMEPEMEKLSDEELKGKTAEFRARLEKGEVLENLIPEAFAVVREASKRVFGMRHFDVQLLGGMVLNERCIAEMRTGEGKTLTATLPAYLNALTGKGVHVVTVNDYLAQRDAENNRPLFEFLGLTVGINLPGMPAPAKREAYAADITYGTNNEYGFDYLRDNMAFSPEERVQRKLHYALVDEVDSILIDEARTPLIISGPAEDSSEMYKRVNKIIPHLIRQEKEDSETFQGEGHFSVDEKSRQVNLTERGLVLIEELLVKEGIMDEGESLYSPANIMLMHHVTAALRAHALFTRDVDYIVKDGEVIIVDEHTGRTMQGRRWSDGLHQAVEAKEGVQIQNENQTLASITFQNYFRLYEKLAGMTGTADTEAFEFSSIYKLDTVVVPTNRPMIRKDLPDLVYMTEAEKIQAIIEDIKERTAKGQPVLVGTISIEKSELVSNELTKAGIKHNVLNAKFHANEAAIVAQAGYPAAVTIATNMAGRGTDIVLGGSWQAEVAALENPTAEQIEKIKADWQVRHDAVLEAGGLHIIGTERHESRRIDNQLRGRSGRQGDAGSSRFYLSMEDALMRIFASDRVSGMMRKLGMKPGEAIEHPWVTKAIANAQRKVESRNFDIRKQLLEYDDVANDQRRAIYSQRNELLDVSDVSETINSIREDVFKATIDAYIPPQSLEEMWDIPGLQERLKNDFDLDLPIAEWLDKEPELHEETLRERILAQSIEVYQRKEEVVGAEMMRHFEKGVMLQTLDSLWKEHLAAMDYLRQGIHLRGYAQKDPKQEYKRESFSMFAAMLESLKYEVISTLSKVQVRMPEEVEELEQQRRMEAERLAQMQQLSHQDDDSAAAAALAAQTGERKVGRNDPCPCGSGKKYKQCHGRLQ

As to `COc1cccc(N2CCN(C(=O)[C@H](O)C3CCCCC3)CC2=O)c1`, the Percent Effect is -1.35% in [1]; 5.41% in assay [2]; 2.95% in [3]; 1.44% in assay [4]; 2.32% with Trypanosoma cruzi; 2.38% in assay [5]. Besides, the Percent Effect in [6] was 21%; in the assay listed under Homo sapiens, 3.62%; in [7], 8.99%; in assay [8], 17.1%; in assay [9], -2.64%.

As for `Cc1noc(CN2CCN(Cc3cccs3)CC2)n1`, the Percent Effect was -0.284% in assay [1]; 15.6% in [2]; 3.17% in [3]; -3.65% in assay [4]; -5.24% in the assay with Trypanosoma cruzi; 4.27% in assay [5]. Also, the Percent Effect in assay [6] is 0.845%; in the assay filed under Homo sapiens, 22.4%; in [7] it was 6.8%; in assay [8], 19.5%; in assay [9], -5.19%.

Regarding `CC(C)c1nc2n(n1)CC(NCc1nnnn1C1CC1)CC2` (stereo not drawn), the Percent Effect is -2.7% in assay [1]; 32.4% in assay [2]; -23.1% in assay [3]; 6.96% in [4]; 3.87% in the assay on Trypanosoma cruzi; -15.6% in [5]. Further, the Percent Effect is 7.39% in assay [6]; 9.98% in the assay listed under Homo sapiens; 4.43% in [7]; 18.5% in assay [8]; -10.6% in assay [9].

`Cn1ccc(C(=O)N2CCC(Cc3cnc4[nH]ccc4c3)CC2)n1`: the Percent Effect in [1] was -2.94%; in assay [2], 6.76%; in assay [3], 13%; in [4], 2.89%; in the assay on Trypanosoma cruzi, -0.395%; in assay [5], 1.16%. The Percent Effect in assay [6] is 7.64%; in the assay filed under Homo sapiens it was 7.58%; in assay [7], 4.3%; in assay [8] it was 14.3%; in assay [9], -4.7%.

In the case of `Cc1cc(CN(C)C(=O)NC2CCN(Cc3ccccc3)C2)no1` (stereo not drawn), the Percent Effect was -1.84% in [1]; 18.4% in assay [2]; -5.49% in assay [3]; -5.79% in [4]; 4.51% with Trypanosoma cruzi; -2.3% in assay [5]. The Percent Effect in [6] is 15.4%; in the assay filed under Homo sapiens, -0.406%; in [7] it was 8.33%; in assay [8], 21.9%; in assay [9] it was -12%.

As to `O=C(CCN1CCOC(Cn2cccn2)C1)NC1CCCC1` (stereo not drawn), the Percent Effect in [1] was -6.8%; in assay [2], 19%; in assay [3] it was -3.66%; in [4], -3.31%; in the assay with Trypanosoma cruzi it was 3.59%; in assay [5], 0.215%. Besides, the Percent Effect in assay [6] is 15.4%; in the assay listed under Homo sapiens, 4.11%; in [7], 8.33%; in [8], 5.06%; in [9], -15.2%.

For `COC(=O)CCNC(=O)c1ccoc1CN1c2ccccc2CC1C` (stereo not drawn), the Percent Effect was -4.57% in [1]; 0% in assay [2]; 6.85% in assay [3]; 8.39% in [4]; 1.98% with Trypanosoma cruzi; -18.4% in [5]. The Percent Effect in assay [6] is 19.9%; in the assay listed under Homo sapiens, 9.3%; in assay [7] it was 6.25%; in assay [8] it was 3.7%; in [9], -2.6%.

Take `Cc1cccc(-c2ccc(C(=O)NCCN(C)C3CC3)c(=O)[nH]2)c1`: the Percent Effect in assay [1] is -4.4%; in assay [2], 0%; in assay [3], -7.73%; in assay [4], -0.0788%; in the assay with Trypanosoma cruzi, -4.43%; in assay [5], 4.41%. Besides, the Percent Effect in [6] is -0.721%; in the assay listed under Homo sapiens, 19%; in assay [7], 0.493%; in assay [8], 6.17%; in [9], -1.94%.
